Compound activity deposited in PubChem by National Center for Advancing Translational Sciences (NCATS).
Only some compounds are listed: those with a hit (about 12% of all), similar ones and a draw of the others.
Sfp PPTase inh: inhibitors of Bacillus subtilis Sfp phosphopantetheinyl transferase | Biochemical Sfp PPTase activity, qHTS | Potency, µM, most hits filed as inhibitors | AID 1490 | 310,000 compounds, 3.5% hits;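 further: the enzyme is Sfp with the accession as filed and its product quenches rhodamine fluorescence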
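Fluorescence-quenching assay with 15 nM Sfp, 5 uM rhodamine-CoA and 12.5 uM BHQ-2-labelled ybbR peptide in pH 7.6 Hepes/MgCl2 buffer. Enzyme was pre-incubated with compound for 15 min at room temperature. Rate was taken from the 30-min fluorescence change (525/598 nm).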
G9a block: inhibitors of human histone lysine methyltransferase G9a; G9a H3K9 monomethylation, AlphaScreen, 2 h; Potency, µM (top dose mostly 102 µM), most hits filed as inhibitors; 350,000 compounds, 8.8% hits; further: nearly all actives have a fitted effect of over 75% in size
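Step 1: enzyme (final 20 nM) with compound, 15 min RT. Step 2: substrate peptide 500 nM and SAM 20 uM, 2 h RT. Step 3: anti-H3K9me1 antibody and AlphaScreen beads, 10 min, then plate read.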
L3MBTL1 block: inhibitors of human L3MBTL1; AlphaScreen L3MBTL1–H3K9me1 peptide binding; Potency, µM (highest dose often 57.1 µM), usual class: inhibitors; Q9Y468; 230,000 compounds, 0.66% hits; further: nearly all actives have a fitted effect of over 60% in size
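AlphaScreen proximity signal between nickel-chelate acceptor and streptavidin donor beads (final 10 ug/mL) reports binding of 50 nM L3MBTL1 to 75 nM biotin-H3 K9me1 peptide; complex incubated with compounds 30 min at room temperature; cefsulodin titration as control.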
HP1b chromo inh: HP1-beta chromodomain-methylated histone interaction inhibition; AlphaScreen HP1-beta / biotin-H3K9me3 peptide binding; 390,000 compounds, 0.56% hits; P83916; Potency, µM (top dose mostly 114 µM), usual class: inhibitors; further: nearly all actives have a fitted effect of over 70% in size
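Compound inhibition of the preformed complex between 50 nM HP1-beta and 50 nM biotinylated H3K9me3 peptide was read by AlphaScreen. Buffer was PBS pH 7.4 with 0.01% Tween-20. Incubations ran 30 min at room temperature, with 10 ug/mL donor/acceptor beads.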
JMJD2A Tudor inh: JMJD2A Tudor domain (human) inhibition; O75164; AlphaScreen JMJD2A-Tudor / H3K4me3 peptide binding; Potency, µM (highest dose often 114 µM), hits mostly inhibitors; 390,000 compounds, 4.4% hits; AID 504339; further: nearly all actives have a fitted effect of over 50% in size
BAZ2B inh: BAZ2B (human) inhibition. Potency, µM (titrated, usually from 114 µM), actives largely listed as inhibitors. AID 504333. 360,000 compounds, 4.4% hits. AlphaScreen BAZ2B-H3K14Ac peptide displacement; further: nearly all actives have a fitted effect of over 60% in size
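AlphaScreen displacement of biotin-H3(5-23)K14Ac peptide (50 nM final) from BAZ2B (50 nM final) in PBS pH 7.4, 0.01% Tween-20; complex preformed 30 min RT, then compounds (top 110 uM) 30 min RT, beads 20 min dark.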
Each line names hits and unclear results; the compound was inactive in the other large screens. The call rests on the fitted dose curve; in most records, active means well fitted curve in the direction sought with a large enough effect; inconclusive means small, poorly fitted or top-dose-only effect, or another doubt; inactive means no such curve, though single readings can be large; an effect the other way counts as inactive or inconclusive.

C=C1CCC2C(CC2(C)C)C(=C)CC/C1=N/O (stereo not drawn)	none (no result: G9a block, L3MBTL1 block, HP1b chromo inh, JMJD2A Tudor inh, BAZ2B inh)
COc1ccc(-n2c(-c3ccc(C)cc3)cc3c2CC(C)(C)CC3=O)cc1Cl	G9a block 10µM, HP1b chromo inh inconclusive, JMJD2A Tudor inh 32µM, BAZ2B inh 5µM (no result: Sfp PPTase inh, L3MBTL1 block)
COc1ccc(Nc2nc(-c3sc(NC(C)=O)nc3C)cs2)cc1	Sfp PPTase inh 39.8µM, G9a block 39.8µM (no result: L3MBTL1 block, HP1b chromo inh, JMJD2A Tudor inh)
CC(=O)N1CCN(C(=S)NC(=O)c2ccc(F)cc2)CC1	JMJD2A Tudor inh 1.6µM (no result: Sfp PPTase inh, G9a block, BAZ2B inh)
COc1ccc(Cn2ccc3nc(C)c(C(=O)Nc4ccc(OC)cc4OC)cc3c2=O)cc1	none (no result: Sfp PPTase inh, L3MBTL1 block)
O=C(Nc1nc2c(F)cc(F)cc2s1)c1ccco1	none
COc1cccc(Cn2c(=O)c(CCc3ccccc3)nc3cnc(N4CCNCC4)nc32)c1	Sfp PPTase inh 79µM (no result: L3MBTL1 block, HP1b chromo inh, JMJD2A Tudor inh, BAZ2B inh)
C=CCc1ccc(OCC(O)CO)c(OC)c1 (stereo not drawn)	G9a block inconclusive (no result: L3MBTL1 block)
COc1ccc(N2CCN(C(C)C(=O)Nc3nnc(C)s3)CC2)cc1 (stereo not drawn)	G9a block 56.2µM, JMJD2A Tudor inh inconclusive
CN1c2ccsc2/C(=N/Nc2ccccc2)CS1(=O)=O	Sfp PPTase inh inconclusive, G9a block 25µM, L3MBTL1 block inconclusive, HP1b chromo inh inconclusive, JMJD2A Tudor inh 56µM, BAZ2B inh inconclusive
Cc1ccc(NC(=O)c2c(C)oc3ncn(CC(C)C)c(=O)c23)nc1	none (no result: Sfp PPTase inh, L3MBTL1 block)
COc1ccc(S(=O)(=O)Nc2cc(C(=O)NCCC(C)C)ccc2N2CCOCC2)cc1	G9a block 50µM
Nc1ccc2nc(CCc3ccccc3)[nH]c2c1	Sfp PPTase inh inconclusive, G9a block 7.9µM, JMJD2A Tudor inh inconclusive, BAZ2B inh inconclusive
CCCCN1CC(c2nc3ccccc3n2CCCCOc2ccc(C)c(C)c2)CC1=O (stereo not drawn)	none (no result: Sfp PPTase inh, L3MBTL1 block)
Cc1ccc2[nH]c3c(=O)n(CC(=O)N4CCCC(C)C4)ncc3c2c1 (stereo not drawn)	none (no result: Sfp PPTase inh, L3MBTL1 block)
COC(=O)c1ccccc1NC(=O)c1ccc2nc(Cc3ccccc3)oc2c1	none (no result: Sfp PPTase inh, L3MBTL1 block)
CN(C)c1ccc(N/C=C/C(=O)c2ccc(F)cc2)cc1	Sfp PPTase inh inconclusive, G9a block 2.51µM, JMJD2A Tudor inh inconclusive, BAZ2B inh inconclusive
Cc1cc(C)n(CC(=O)O)c(=O)c1[N+](=O)[O-]	G9a block 45µM (no result: L3MBTL1 block)
COc1ccc(-c2cc(C(=O)Nc3c(C)nn(Cc4ccc(F)cc4)c3C)no2)cc1OC	none (no result: Sfp PPTase inh, L3MBTL1 block)
O=[N+]([O-])c1ccccc1N/N=C\c1ccccc1F	L3MBTL1 block inconclusive, JMJD2A Tudor inh inconclusive, BAZ2B inh inconclusive (no result: G9a block)
COc1cccc(Nc2nc(-c3cccc(N4C(=O)c5ccccc5C4=O)c3)cs2)c1	G9a block 14.1µM, HP1b chromo inh inconclusive, JMJD2A Tudor inh inconclusive, BAZ2B inh inconclusive
CCCC(=O)Nc1ccc(NC(=S)NC(=O)c2cccs2)cc1	G9a block 32µM, BAZ2B inh inconclusive
N=c1n(CCN2CCCCC2)c2ccccc2n1CC(=O)c1ccc(Cl)c(Cl)c1	Sfp PPTase inh 35.5µM, BAZ2B inh 31.6µM (no result: G9a block)
COc1ccc(NC(=O)CSc2ncccc2C(=O)OC(C)C)cc1OC	G9a block inconclusive, BAZ2B inh inconclusive (no result: L3MBTL1 block)
COc1ccc(-n2c(=O)c3ccccc3n(Cc3ccccc3C)c2=O)c(OC)c1	none (no result: Sfp PPTase inh, L3MBTL1 block)
CCN1CCN(c2cc(C)c3cc(NC(=O)/C=C/c4ccc(OCCC(C)C)cc4)ccc3n2)CC1	JMJD2A Tudor inh inconclusive (no result: Sfp PPTase inh, L3MBTL1 block)
Cc1ccc2c(c1)c1c3n2CCN(CC(N)=O)C3CCC1 (stereo not drawn)	none (no result: G9a block)
Cc1cc(C)n2nc(CNC(=O)c3cccc(Cl)c3)nc2n1	none (no result: Sfp PPTase inh, L3MBTL1 block)
O=[N+]([O-])c1ccc(Sc2n[nH]c(-c3ccccc3)n2)nc1	G9a block inconclusive, JMJD2A Tudor inh 56µM
CC(C)(C)CNc1nc(C#N)nc(Nc2ccccc2)n1	none (no result: Sfp PPTase inh, G9a block, L3MBTL1 block, HP1b chromo inh, BAZ2B inh)
CCCCCC1=C2CNC(CCC)(C(=O)OC)C=C2C(C)C1=O (stereo not drawn)	none (no result: G9a block, L3MBTL1 block, HP1b chromo inh, JMJD2A Tudor inh, BAZ2B inh)
CN1c2ccsc2/C(=N/NC(=O)c2c(F)cccc2F)CS1(=O)=O	JMJD2A Tudor inh inconclusive (no result: L3MBTL1 block)
Cc1c(NC(=O)c2cc(-c3ccccc3)nc3ccccc23)c(=O)n(-c2ccccc2)n1C	none (no result: Sfp PPTase inh, G9a block, BAZ2B inh)
CCN(CC(=O)Nc1ccccc1OC)CC(=O)Nc1ccccc1C(F)(F)F	none (no result: BAZ2B inh)
Cc1ccc(C(=O)NCCCNC(=O)c2ccccn2)cc1	none (no result: L3MBTL1 block)
CN1CCN(C(=O)c2ccc3c(c2)N(Cc2ccc(Cl)cc2)C(=O)c2ccccc2S3=O)CC1 (stereo not drawn)	G9a block 79.4µM
